This note sets out measurements from PubChem BioAssay AID624404 (Broad Institute, 2012).

Structures are written as SMILES. The campaign covered roughly 1,800 compounds. About 710 (39%) were called active. Roughly 28% stayed inconclusive and do not appear here.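 How the source made its calls: active means luciferase signal rise whose fitted curve crosses a set activity limit at or below the top valid tested dose; inconclusive means flat fit with 30 to 70% rise, or poor fit; inactive means signal falling, flat within 30%, or crossing above top dose.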 These entries were drawn from the full list. Potency and affinity values are given separately.

This assay is described as follows: luciferase activators in glycosylation-insensitive reporter cells, dose response, counter-screen for N-linked glycosylation inhibitor project, D54 LucT cells, luminescence, cherry pick (AID 624404).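 Further: 0% = median neutral control signal and 100% = twice that signal.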 The conditions noted are these: D54 LucT luciferase reporter counterscreen, 24 h; series mostly up to 19.5 µM; activity increase (luciferase signal): at the top concentration. (The purpose of a counterscreen is to sort out artefacts and off-target activity.)
In the case of `COc1cc2c(cc1OC)C(C)N(C(=O)Nc1ccccc1)CC2` (stereo not given), the “activity increase (luciferase signal)” value was 55.9% (inactive).
As for `COc1ccc(C(=O)/C=C/Sc2nc3ccccc3o2)cc1`, the “activity increase (luciferase signal)” value is 40.7% (inactive).
Consider `COc1ccc(CCn2c(Br)nc3c2c(=O)[nH]c(=O)n3C)cc1`, for which the “activity increase (luciferase signal)” value is 57.4% (inactive).
Consider `COc1cc(/C=N/Nc2nc3c(c(=O)n(C)c(=O)n3C)n2Cc2ccccc2)ccc1OC(=O)c1ccco1`, for which the “activity increase (luciferase signal)” value was -6.13% (inactive).
The value for `COc1cc(C2CC(=O)N(c3ccc(C)cc3)C(=O)C2)cc(OC)c1OC` was 12.2% (inactive).
Regarding `CC(C)c1ccc(NC(=O)CN2C(=O)NC3(CCCCCCC3)C2=O)cc1`, the “activity increase (luciferase signal)” value was 72.3% (inactive).
With `CCN(CC)S(=O)(=O)c1cccc(NC(=O)CN2C(=O)NC3(CCC(C)CC3)C2=O)c1` (stereo not given), the “activity increase (luciferase signal)” value was 8.57% (inactive).
As to `NC(=O)c1ccc2c(=O)n3c(-c4cc(Cl)c(N)c(Cl)c4)csc3nc2c1`, the “activity increase (luciferase signal)” value is 15.3% (inactive).
The same measure for `OCC1OC(n2cnc3c(=S)nc[nH]c32)CC1O` (stereo not given): 6.1% (inactive).
Consider `Cc1cccn2c(=O)c3cc(C(=O)N4CCCCC4)sc3nc12`, for which the “activity increase (luciferase signal)” value was 51.5% (inactive).
The same measure for `Cc1cccn2c(=O)c3cc(C(=O)NC4CCCC4)n(C)c3nc12`: 32.5% (inactive); for `Cc1cccn2c(=O)c3cc(C(=O)NC4CCCC4)c(=N)n(CCc4ccccc4)c3nc12`: -47.6% (inactive).
As for `Cc1cccn2c(=O)c3cc(C(=O)NC4CCCC4)c(=N)n(CC4CCCO4)c3nc12` (stereo not given), the “activity increase (luciferase signal)” value was -16.3% (inactive).
For `CCN(CC)CCOc1ccc2c(c1)C(=NNC(=O)c1ccccn1)c1cc(OCCN(CC)CC)ccc1-2`, the “activity increase (luciferase signal)” value was -83.9% (inactive).
For the compound `CC(C)Oc1ccc(C(=O)/C=C2/C(=O)Nc3ccccc32)cc1`, the “activity increase (luciferase signal)” value was 19.1% (inactive).
In the case of `CCc1ccc(NC(=O)Cn2c(=O)n(CCC(=O)NC3CCN(Cc4ccccc4)CC3)c(=O)c3ccccc32)cc1`, the “activity increase (luciferase signal)” value is -6.28% (inactive).
The same measure for `O=C(CCl)Nc1ccc(Sc2ccc(NC(=O)CCl)cc2)cc1`: -72.8% (inactive); for `Cc1[nH][nH]c(=O)c1C(c1ccc(-c2cccc(Cl)c2)o1)c1c(C)[nH][nH]c1=O`: 32.4% (inactive); for `Cc1[nH][nH]c(=O)c1C(c1ccc(-c2ccc(F)cc2)o1)c1c(C)[nH][nH]c1=O`: 31.7% (inactive).
Turning to `CC1(C(=O)Nc2ccc(Cl)cc2)Cc2c(-c3ccc4c(c3)OCO4)ccnc2O1` (stereo not given), the “activity increase (luciferase signal)” value is 27.1% (inactive).
On to `CC1(C(=O)Nc2ccc3c(c2)OCO3)Cc2c(-c3ccc4c(c3)OCO4)ccnc2O1` (stereo not given), for which the “activity increase (luciferase signal)” value is 15.3% (inactive).
Regarding `CCOC(=O)c1cc2c(ccn2C)n1CC(=O)N1CCN(c2ccccc2)CC1`, the “activity increase (luciferase signal)” value was 20.9% (inactive).
As for `FC(F)(F)c1cccc(Sc2nc(-c3ccccc3)nnc2C(F)(F)F)c1`, the “activity increase (luciferase signal)” value was -9.88% (inactive).
`Nc1nonc1-c1nc2ccccc2n1CC(=O)N/N=C\c1ccc(-c2ccc(Cl)cc2)o1`: the “activity increase (luciferase signal)” value is 13.8% (inactive).
`COc1ccc(C(=O)/C=C/c2ccc(OC(=O)c3cc(OC)c(OC)c(OC)c3)cc2)cc1`: the “activity increase (luciferase signal)” value is 20.6% (inactive).
With `COc1ccc(CCn2c(=N)c(S(=O)(=O)c3ccc(C)cc3)cc3c(=O)n4ccccc4nc32)cc1`, the “activity increase (luciferase signal)” value is 255% (inactive).
As to `Cc1ccc2nc3c(cc(C(N)=S)c(=N)n3CCCOC(C)C)c(=O)n2c1`, the “activity increase (luciferase signal)” value is 17.8% (inactive).
With `N=c1c(C(=O)NCc2ccco2)cc2c(=O)n3ccccc3nc2n1CCc1ccccc1`, the “activity increase (luciferase signal)” value is -10% (inactive).
Turning to `CCOc1cc(/C=C/C(=O)c2ccc(C)cc2)ccc1OCC(=O)N(C)C`, the “activity increase (luciferase signal)” value is 47.5% (inactive).
In the case of `O=C(Nc1cccc(-n2cnnn2)c1)c1cc(Cl)ccc1Cl`, the “activity increase (luciferase signal)” value was 19.6% (inactive).
For `c1ccc(CN2CCC(Nc3nc(-c4cccnc4)nc4ccccc34)CC2)cc1`, the “activity increase (luciferase signal)” value is -28.2% (inactive).
Turning to `COc1ccc(N2CC(C(=O)Nc3cc(C(F)(F)F)ccc3N3CCCC3)CC2=O)c(OC)c1` (stereo not given), the “activity increase (luciferase signal)” value was 11.6% (inactive).
For the compound `Cn1nc(-c2ccc(N3CCOCC3)c(NS(=O)(=O)c3ccccc3)c2)c2ccccc2c1=O`, the “activity increase (luciferase signal)” value was 31.8% (inactive).
`CCc1ccc(N2CC(C(=O)Nc3ccccc3N3CCCC3)CC2=O)cc1` (stereo not given): the “activity increase (luciferase signal)” value was 18.3% (inactive).
The value for `COc1ccc2nc3n(c(=O)c2c1)-c1cc2ccccc2cc1C(=O)NC3Cc1ccccc1` (stereo not given) was -29.2% (inactive).
The same measure for `COc1cccc(/C=N/NC(=O)c2[nH]nc3c2CCc2ccccc2-3)c1`: 19.5% (inactive).
The same measure for `Cc1ccc(C(c2cc(Cl)c3cccnc3c2O)N2CCN(C)CC2)cc1` (stereo not given): -2.86% (inactive); for `Cc1nc2c3cc(F)ccc3n(CCN3CCCCC3)c2s1`: 14.4% (inactive); for `COc1ccc(F)cc1C1=CC(=O)C[C@H](c2ccc3c(c2)OCO3)C1`: 32.4% (inactive).
Consider `CN1C/C(=C\c2ccc(N3CCOCC3)cc2)C(=O)/C(=C/c2ccc(N3CCOCC3)cc2)C1`, for which the “activity increase (luciferase signal)” value is -37.8% (inactive).
Regarding `COc1cc(-c2nc(-c3ccccc3)c(-c3cccs3)[nH]2)cc(OC)c1O`, the “activity increase (luciferase signal)” value is 26.6% (inactive).
Consider `Cc1noc(C)c1COc1ccccc1C(=O)N1CCN(c2cccc(C(F)(F)F)c2)CC1`, for which the “activity increase (luciferase signal)” value is 25.9% (inactive).
For the compound `CN(C)c1ccc(/C=C/c2cc[n+](C)c3ccccc23)cc1`, the “activity increase (luciferase signal)” value was -17.1% (inactive).
As to `COc1ccc(C2C(C(=O)Nc3cc(OC)c(OC)c(OC)c3)c3ccccc3C(=O)N2C)cc1` (stereo not given), the “activity increase (luciferase signal)” value was -0.8% (inactive).
As for `Cn1cc(/C=N/n2cnc3scc(-c4ccc(Cl)cc4)c3c2=O)c2ccccc21`, the “activity increase (luciferase signal)” value is -4.96% (inactive).
Turning to `Cc1[nH][nH]c(=O)c1C(c1ccc(-c2ccc(Cl)c(Cl)c2)o1)c1c(C)[nH][nH]c1=O`, the “activity increase (luciferase signal)” value is 11% (inactive).
In the case of `Cc1ccccc1OCC(O)CN1CCN(CCN2C(=O)c3cccc4cccc(c34)C2=O)CC1` (stereo not given), the “activity increase (luciferase signal)” value is -2.69% (inactive).
Regarding `COc1cccc(OCC(O)CN2CCN(CCN3C(=O)c4cccc5cccc(c45)C3=O)CC2)c1` (stereo not given), the “activity increase (luciferase signal)” value was 1.12% (inactive).
As for `CC(C)CCN(C(=O)Cc1ccc(Cl)c(Cl)c1)c1c(N)n(Cc2ccccc2)c(=O)[nH]c1=O`, the “activity increase (luciferase signal)” value is 6.92% (inactive).
Take `CCN(CC)c1ccc(/C=C/c2cccc[n+]2C)c(OC)c1`: the “activity increase (luciferase signal)” value was -53.2% (inactive).
